# Source: PubChem BioAssay (Tox21)
# “And” between values parts separate entries of the source, which are not always exact repeats. Equal entries are not always repeated. Results filed as inconclusive are left out. A call without a number means that no potency is given here. Some compounds were tested as several samples or in several runs, with calls that do not always agree. The source made the active and inactive calls. Unless noted, the call rests on the fitted dose curve; in most records, active means well fitted curve in the direction sought with a large enough effect in the repeat runs; inconclusive means weak or mixed curves; inactive means no such curve, though single readings can be large; an effect the other way counts as inactive or inconclusive.
# What was measured:
# [1] = biological target: Aryl hydrocarbon receptor (Homo sapiens) (UniProt P35869); assay: qHTS assay to identify small molecule that activate the aryl hydrocarbon receptor (AhR) signaling pathway (AID 743085); further: nearly all actives have a fitted effect of over 15% in size; further: potency means the concentration at half of the fitted maximal effect;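 on activation: HG2L7.5c1 human HepG2 liver cells with stably integrated DRE-driven firefly reporter; series mostly up to about 70 µM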
# Sequence of Aryl hydrocarbon receptor (Homo sapiens) (P35869 whole entry, looked up): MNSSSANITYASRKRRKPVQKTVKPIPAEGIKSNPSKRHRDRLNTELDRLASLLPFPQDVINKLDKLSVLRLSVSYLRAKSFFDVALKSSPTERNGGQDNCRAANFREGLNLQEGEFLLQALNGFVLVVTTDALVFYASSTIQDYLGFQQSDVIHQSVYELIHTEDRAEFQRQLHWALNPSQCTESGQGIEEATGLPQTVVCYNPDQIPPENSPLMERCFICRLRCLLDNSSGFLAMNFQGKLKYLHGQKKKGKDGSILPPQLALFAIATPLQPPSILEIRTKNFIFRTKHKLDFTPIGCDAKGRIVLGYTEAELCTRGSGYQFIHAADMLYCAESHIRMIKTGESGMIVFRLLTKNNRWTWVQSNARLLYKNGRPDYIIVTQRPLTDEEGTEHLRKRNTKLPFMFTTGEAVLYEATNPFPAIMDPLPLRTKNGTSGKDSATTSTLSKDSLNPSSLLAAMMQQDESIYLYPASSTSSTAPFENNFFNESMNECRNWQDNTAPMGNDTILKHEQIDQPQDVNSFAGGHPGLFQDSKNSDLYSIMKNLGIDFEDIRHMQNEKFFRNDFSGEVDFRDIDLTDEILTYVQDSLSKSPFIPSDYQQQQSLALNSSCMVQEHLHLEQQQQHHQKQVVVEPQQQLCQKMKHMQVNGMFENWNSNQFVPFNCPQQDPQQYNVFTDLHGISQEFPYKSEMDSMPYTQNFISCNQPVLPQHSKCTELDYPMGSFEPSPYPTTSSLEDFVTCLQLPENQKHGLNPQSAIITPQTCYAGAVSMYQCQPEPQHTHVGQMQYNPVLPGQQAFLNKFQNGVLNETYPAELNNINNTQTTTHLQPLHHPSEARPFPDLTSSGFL
# Procedure, shortened: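 Luminescence (ONE-Glo) from a dioxin-responsive-element luciferase reporter in HG2L7.5c1 HepG2 cells after 24 hr compound exposure at 37C; viability measured by CellTiter-Fluor fluorescence beforehand.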
# [2] = qHTS assay to identify small molecule antagonists of the peroxisome proliferator-activated receptor gamma (PPARg) signaling pathway - cell viability counter screen (AID 743194); conditions: Potency: co-treated with 50 nM rosiglitazone unless noted; further: nearly all actives have a fitted effect of over 55% in size; further: potency means the concentration at half of the fitted maximal effect
# Procedure, shortened: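 Viability was measured as CellTiter-Glo luminescence in GeneBLAzer PPARg UAS-bla HEK293H cells. These cells had been exposed 17 h at 37 C to compounds together with rosiglitazone at 50 nM final, with the beta-lactamase readout taken in the same wells.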
# [3] = qHTS assay for small molecule agonists of the antioxidant response element (ARE) signaling pathway (AID 743202; active means well fitted activation curve with a large enough effect in the signal ratio in the repeat runs, not every such curve was filed as active; the % refers to the signal ratio; further: potency means the concentration at half of the fitted maximal effect)
# Procedure, shortened: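 Beta-lactamase reporter activity, read as fluorescence intensity, reflects ARE/Nrf2 pathway induction in HepG2 cells after 16 h compound exposure at 37 C; substrate loading was 2 h at room temperature.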
# [4] = qHTS assay for small molecule activators of the heat shock response signaling pathway - cell viability counter screen (AID 743209); further: nearly all actives have a fitted effect of over 50% in size; further: potency means the concentration at half of the fitted maximal effect
# Procedure, shortened: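 HSE-bla HeLa; 1500 cells/well; overnight 37 C, 5% CO2; compound 5 h 37 C; LiveBLAzer B/G substrate 2.5 h RT; CellTiter-Glo 30 min RT; luminescence.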
# [5] = qHTS assay to identify small molecule that activate the aryl hydrocarbon receptor (AhR) signaling pathway - cell viability counter screen (AID 743086); further: nearly all actives have a fitted effect of over 45% in size; further: potency means the concentration at half of the fitted maximal effect
# Procedure, shortened: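 Cytotoxicity counter screen: CellTiter-Fluor signal (30 min, 37 C) in 4000 HepG2 cells/well carrying the DRE-luciferase reporter, following 24 h compound exposure at 37 C.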
# [6] = qHTS assay for small molecule agonists of the antioxidant response element (ARE) signaling pathway - cell viability counter screen (AID 743203; calls by dose curve; further: nearly all actives have a fitted effect of over 55% in size; further: potency means the concentration at half of the fitted maximal effect)
# Procedure, shortened: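 Luminescence read-out (CellTiter-Glo, 30 min at room temperature) measured cell viability in the same wells as the ARE beta-lactamase reporter. HepG2 ARE-bla cells were treated with compounds for 16 hrs at 37C/5% CO2.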
# [7] = qHTS assay to identify small molecule agonists of the peroxisome proliferator-activated receptor delta (PPARd) signaling pathway - cell viability counter screen (AID 743211); further: nearly all actives have a fitted effect of over 55% in size; further: potency means the concentration at half of the fitted maximal effect
# Procedure, shortened: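 Viability was measured as CellTiter-Glo luminescence (30 min, room temperature) in the same wells as the beta-lactamase readout. GeneBLAzer PPARd UAS-bla HEK293H cells received compound after 5 h plating and were incubated 17 h at 37 C.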
# [8] = qHTS assay for small molecule activators of the heat shock response signaling pathway (AID 743210; active means well fitted activation curve with a large enough effect in the signal ratio in the repeat runs, with a control signal flat, not every such curve was filed as active; the % refers to the signal ratio; further: potency means the concentration at half of the fitted maximal effect;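 on activation: HeLa cells with beta-lactamase reporter driven by heat shock elements; series mostly up to about 63 µM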)
# Procedure, shortened: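 Fluorescence from a cleaved B/G FRET substrate (2.5 h, room temp) reports HSE-driven beta-lactamase in HeLa cells treated 5 h at 37 C with DMSO-dissolved compounds.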
# [9] = biological target: Peroxisome proliferator-activated receptor gamma (Homo sapiens) (UniProt P37231); assay: qHTS assay to identify small molecule agonists of the peroxisome proliferator-activated receptor gamma (PPARg) signaling pathway (AID 743094; active means well fitted activation curve with a large enough effect in the signal ratio in the repeat runs, not every such curve was filed as active; the % refers to the signal ratio)
# Sequence of Peroxisome proliferator-activated receptor gamma (Homo sapiens) (P37231 whole entry, looked up): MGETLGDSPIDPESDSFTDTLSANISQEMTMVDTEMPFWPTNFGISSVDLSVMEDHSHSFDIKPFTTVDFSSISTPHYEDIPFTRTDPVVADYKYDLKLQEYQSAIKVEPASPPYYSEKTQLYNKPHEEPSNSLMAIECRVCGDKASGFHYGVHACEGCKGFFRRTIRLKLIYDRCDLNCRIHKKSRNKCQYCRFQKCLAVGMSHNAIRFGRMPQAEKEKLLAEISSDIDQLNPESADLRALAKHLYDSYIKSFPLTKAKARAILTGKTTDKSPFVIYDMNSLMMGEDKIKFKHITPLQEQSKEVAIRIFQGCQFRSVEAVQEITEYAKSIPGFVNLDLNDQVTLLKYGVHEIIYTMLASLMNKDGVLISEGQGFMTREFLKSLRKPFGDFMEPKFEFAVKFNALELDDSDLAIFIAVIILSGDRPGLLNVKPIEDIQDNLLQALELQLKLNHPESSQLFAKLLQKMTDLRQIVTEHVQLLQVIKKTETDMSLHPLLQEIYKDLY
# Procedure, shortened: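 HEK293H PPARg-bla cells, 5 h settle at 37C/5% CO2; compound (DMSO) 17 h, 37C; B/G FRET substrate 1 h RT; fluorescence intensity read-out. qHTS format.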
# [10] = biological target: Peroxisome proliferator-activated receptor gamma (Homo sapiens) (UniProt P37231); assay: qHTS assay to identify small molecule antagonists of the peroxisome proliferator-activated receptor gamma (PPARg) signaling pathway (AID 743191; calls by dose curve; further: nearly all actives have a fitted effect of over 30% in size; further: potency means the concentration at half of the fitted maximal effect)
# Procedure, shortened: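 Beta-lactamase reporter under UAS control in HEK293H PPARg-bla cells; compound treatment 17 h at 37C. Read-out: fluorescence intensity after 1 h room-temperature incubation with LiveBLAzer B/G FRET substrate.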
smiles,measurement,setting,value
O=c1oc2ccccc2c(O)c1Cc1c(O)c2ccccc2oc1=O,Potency,[1],inactive
same,Potency,[2],inactive
same,Potency,[3],7.5 µM (active)
same,Potency,[4],inactive
CN(C)[C@@H]1C(=O)C(C(N)=O)=C(O)[C@@]2(O)C(=O)C3=C(O)c4c(O)ccc(Cl)c4[C@@](C)(O)[C@H]3C[C@@H]12,Potency,[1],inactive
same,Potency,[5],inactive
same,Potency,[6],inactive
same,Potency,[4],inactive
same,Potency,[7],inactive
[Hg+2].[I-].[I-],Potency,[1],inactive
same,Potency,[2],8.71 µM (active)
same,Potency,[6],9.69 µM (active)
same,Potency,[4],27.5 µM (active)
same,Potency,[7],2.19 µM (active)
COc1cc(C=O)cc2c1[C@H](COC(N)=O)[C@]1(OC(C)=O)ON2C[C@H]2[C@@H]1N2C(C)=O,Potency,[1],inactive
same,Potency,[5],0.306 µM (active)
same,Potency,[2],inactive
same,Potency,[4],2.45 µM (active)
same,Potency,[8],inactive
CC(C)CC(C)(c1ccc(O)cc1)c1ccc(O)cc1,Potency,[1],inactive
same,Potency,[2],61.7 µM (active)
same,Potency,[6],54.5 µM (active)
same,Potency,[4],55.1 µM (active)
same,Potency,[7],55.1 µM (active) and 34.7 µM (active)
C=CC(=O)OCC(COC(=O)C=C)(COC(=O)C=C)COC(=O)C=C,Potency,[1],inactive
same,Potency,[5],19.3 µM (active)
same,Potency,[2],6.92 µM (active)
same,Potency,[4],2.45 µM (active)
same,Potency,[7],6.92 µM (active)
Nc1ccc(Sc2ccc(N)cc2)cc1,Potency,[1],13.7 µM (active)
same,Potency,[5],inactive
same,Potency,[2],inactive
same,Potency,[4],inactive
same,Potency,[8],inactive
same,Potency,[7],inactive
CN(C)C1CSSSC1,Potency,[1],inactive
same,Potency,[9],inactive
same,Potency,[2],inactive
same,Potency,[6],inactive
same,Potency,[4],inactive
same,Potency,[8],inactive
same,Potency,[7],inactive
CCCCCCCCCCCCCCCCCCn1cc[n+](C)c1,Potency,[1],inactive
same,Potency,[6],15.3 µM (active)
same,Potency,[4],43.4 µM (active)
same,Potency,[7],10.9 µM (active)
Oc1ccc(C2(c3ccc(O)cc3)c3ccccc3-c3ccccc32)cc1,Potency,[1],inactive
same,Potency,[2],17.4 µM (active)
same,Potency,[6],27.3 µM (active)
same,Potency,[4],21.9 µM (active)
same,Potency,[7],43.6 µM (active)
CCCCCCCCCC[N+](C)(C)CCCCCCCCCC,Potency,[1],inactive
same,Potency,[5],inactive
same,Potency,[2],15.5 µM (active)
same,Potency,[4],34.7 µM (active)
same,Potency,[7],21.9 µM (active)
ClCc1ccc(Cl)cc1Cl,Potency,[1],inactive
same,Potency,[5],inactive
same,Potency,[6],inactive
same,Potency,[4],inactive
same,Potency,[8],inactive
same,Potency,[7],inactive
CCC[CH2][Sn]([CH2]CCC)([CH2]CCC)[O]C(=O)c1ccccc1,Potency,[1],inactive
same,Potency,[5],2.73 µM (active)
same,Potency,[2],0.49 µM (active)
same,Potency,[4],1.38 µM (active)
same,Potency,[7],0.616 µM (active)
N#CCCC(Br)(C#N)CBr (stereo not drawn),Potency,[1],inactive
same,Potency,[5],inactive
same,Potency,[4],49 µM (active)
same,Potency,[7],inactive
CCC(C)c1cc([N+](=O)[O-])cc([N+](=O)[O-])c1OC(=O)C=C(C)C (stereo not drawn),Potency,[1],inactive
same,Potency,[2],54.9 µM (active)
same,Potency,[6],27.3 µM (active)
same,Potency,[4],inactive
CCCCCCCCCCCCCCCC[n+]1ccccc1,Potency,[1],inactive
same,Potency,[2],26.6 µM (active) [middle of 4 runs]
same,Potency,[6],26.9 µM (active) [middle of 4 runs]
same,Potency,[4],28.8 µM (active) and 24.5 µM (active) and 48.3 µM (active)
same,Potency,[7],23.7 µM (active) [middle of 4 runs]
CCCN(CC)CC1COC2(CCC(C(C)(C)C)CC2)O1 (stereo not drawn),Potency,[1],inactive
same,Potency,[5],inactive
same,Potency,[2],inactive
same,Potency,[4],inactive
same,Potency,[8],inactive
same,Potency,[7],inactive
CCOP(=O)(NC(C)C)Oc1ccc(SC)c(C)c1 (stereo not drawn),Potency,[1],14.8 µM (active)
same,Potency,[9],inactive
same,Potency,[6],inactive
CCCCCCCCc1ccc(O)cc1,Potency,[1],inactive
same,Potency,[5],inactive
same,Potency,[4],42.3 µM (active)
CC(C)(C)c1ccc(CSc2cnn(C(C)(C)C)c(=O)c2Cl)cc1,Potency,[1],inactive
same,Potency,[5],inactive
same,Potency,[6],24.3 µM (active)
same,Potency,[8],inactive
O=C(CCl)C(Cl)Cl,Potency,[1],inactive
same,Potency,[6],61.7 µM (active)
same,Potency,[7],17.5 µM (active)
[CH3][Hg][Cl],Potency,[1],inactive
same,Potency,[5],inactive
same,Potency,[2],12.3 µM (active)
same,Potency,[4],54.8 µM (active)
same,Potency,[7],12.3 µM (active)
S=C=Nc1cccc2ccccc12,Potency,[1],13.5 µM (active)
same,Potency,[10],inactive
same,Potency,[2],inactive
same,Potency,[6],15.2 µM (active)
same,Potency,[7],24.3 µM (active)
CCCCCCCCCCCCCCC(Br)C(=O)O (stereo not drawn),Potency,[1],inactive
same,Potency,[5],inactive
same,Potency,[2],43.6 µM (active)
same,Potency,[4],24.5 µM (active)
CC(C)(C)C(O)/C(=C\c1ccc(Cl)cc1Cl)n1cncn1 (stereo not drawn),Potency,[1],inactive
same,Potency,[10],52.8 µM (active)
same,Potency,[6],74 µM (active)
same,Potency,[4],inactive
same,Potency,[7],66.5 µM (active)
CCc1nn(C)c(C(=O)NCc2ccc(C(C)(C)C)cc2)c1Cl,Potency,[1],inactive
same,Potency,[5],inactive
same,Potency,[6],24.3 µM (active)
same,Potency,[4],54.9 µM (active)
same,Potency,[7],38.9 µM (active)
COc1ccc(N)cc1N,Potency,[5],63.1 µM (active) and inactive
same,Potency,[2],21 µM (active)
same,Potency,[6],19.9 µM (active) and 29.4 µM (active)
same,Potency,[4],8.01 µM (active)
Clc1ccc(CO/N=C(\Cn2ccnc2)c2ccc(Cl)cc2Cl)c(Cl)c1,Potency,[5],inactive
same,Potency,[9],inactive
same,Potency,[4],23.7 µM (active)
same,Potency,[7],inactive
ClC1=C(Cl)C2(Cl)C3C(Cl)C=CC3C1(Cl)C2(Cl)Cl (stereo not drawn),Potency,[5],inactive
same,Potency,[9],inactive
same,Potency,[2],55.2 µM (active) and 24.5 µM (active)
same,Potency,[7],38.9 µM (active)
Cc1c(Cl)c(=O)oc2cc(OP(=O)(OCCCl)OCCCl)ccc12,Potency,[5],inactive
same,Potency,[9],inactive
same,Potency,[10],inactive
same,Potency,[2],inactive
same,Potency,[3],inactive
same,Potency,[4],inactive
same,Potency,[8],inactive
same,Potency,[7],inactive
CCOP(=S)(OCC)OC(Cl)C(Cl)(Cl)Cl (stereo not drawn),Potency,[5],inactive
same,Potency,[9],inactive
same,Potency,[4],inactive
same,Potency,[8],inactive
Cc1cc(C(C)(C)c2cc(C)c(O)c(C)c2)cc(C)c1O,Potency,[5],52.7 µM (active)
same,Potency,[10],29.9 µM (active)
same,Potency,[8],inactive
same,Potency,[7],47.4 µM (active)
CN(C)CCc1c[nH]c2ccc(O)cc12,Potency,[5],inactive
same,Potency,[9],inactive
same,Potency,[10],inactive
same,Potency,[2],inactive
same,Potency,[6],inactive
same,Potency,[4],inactive
same,Potency,[8],59.7 µM (active)
